Gal4-VP16 FLuc = Gal4-VP16 reporter inhibition counter-screen | Drosophila S2 Gal4-VP16 UAS-luciferase, luminescence, 20 h | Potency, µM (titrated, usually from 53.6 µM), for inactives: top-dose activity, negative = inhibition, usual class: inhibitors | hit rate 3.5% among 310,000 | AID 2546;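 also: Gal4-VP16 expression switched on by copper sulfate through the metallothionein promoter; potency is read from the fitted curve at half-maximal effect; % is scaled to controls: 0 for no effect and ±100 for the full control effect; nearly all actives have a fitted effect of over 50% in size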
CtBP-E1A blk = blocks the CtBP interaction with E1A | hit rate 0.49% among 340,000 | AlphaScreen GST-E1A/His-CtBP binding, 1536-well; stronger effect = lower value | activity change, % (test concentration not listed) | AID 651724; in the data active = activity change below about -65%; inconclusive = mostly about -30% to -63%; also: % is scaled to controls: 0 for no effect and ±100 for the full control effect
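AlphaScreen with 125 nM GST-E1A and 125 nM His-CtBP (5X stocks) in Tris pH 8.0, 300 mM NaCl, BSA, Tween 20, TCEP. Compounds preincubated 2 h at 37 deg C, then glutathione donor/nickel acceptor beads added for 1 h at 37 deg C in dark.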
Six1-Eya2 blk = Six1/Eya2 interaction inhibition; Q15475+O00167; AlphaScreen GST-Six1/His-Eya2 binding, biochemical; stronger effect = lower value; activity change, % (no concentration beside the values); hit rate 0.56% among 360,000; in the data active = activity change below about -65%; inconclusive = mostly about -30% to -63%; also: % is scaled to controls: 0 for no effect and ±100 for the full control effect
Target sequence (O00167 whole entry, looked up): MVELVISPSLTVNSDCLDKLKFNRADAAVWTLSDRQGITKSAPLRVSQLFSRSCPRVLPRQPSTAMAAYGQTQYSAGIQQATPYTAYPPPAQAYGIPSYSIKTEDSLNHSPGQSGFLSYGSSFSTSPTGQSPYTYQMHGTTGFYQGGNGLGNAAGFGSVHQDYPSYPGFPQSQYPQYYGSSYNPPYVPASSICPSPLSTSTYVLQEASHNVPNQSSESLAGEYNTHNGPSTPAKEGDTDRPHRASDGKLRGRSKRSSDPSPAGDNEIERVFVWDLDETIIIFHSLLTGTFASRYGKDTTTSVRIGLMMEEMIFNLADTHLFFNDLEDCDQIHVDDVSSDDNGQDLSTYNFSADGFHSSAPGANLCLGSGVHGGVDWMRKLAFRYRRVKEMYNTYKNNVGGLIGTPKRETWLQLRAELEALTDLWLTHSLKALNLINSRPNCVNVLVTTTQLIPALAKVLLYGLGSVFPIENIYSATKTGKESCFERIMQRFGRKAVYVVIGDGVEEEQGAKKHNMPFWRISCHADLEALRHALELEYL
Target sequence (Q15475 whole entry, looked up): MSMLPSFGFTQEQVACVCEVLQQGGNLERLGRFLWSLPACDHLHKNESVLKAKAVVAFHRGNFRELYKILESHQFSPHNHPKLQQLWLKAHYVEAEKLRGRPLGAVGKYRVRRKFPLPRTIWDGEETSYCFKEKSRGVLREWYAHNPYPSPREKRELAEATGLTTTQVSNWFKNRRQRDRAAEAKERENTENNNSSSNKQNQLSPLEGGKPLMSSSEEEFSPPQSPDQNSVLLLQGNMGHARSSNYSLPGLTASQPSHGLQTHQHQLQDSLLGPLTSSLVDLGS
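Homogeneous AlphaScreen proximity assay pairing GST-Six1 with His-tagged Eya2 (added as 5X mix: 250 nM and 500 nM) in 50 mM Tris pH 8.0, 300 mM NaCl, 1 mM TCEP. Glutathione donor and nickel acceptor beads; 1 h, 37 °C, dark.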
p53 reactivation = mutant p53 re-activation in reporter cells | H1299 p53-A138V BP100-luciferase reporter, luminescence, 24 h | Potency, µM (highest dose often 92.2 µM), for inactives: top-dose activity change, positive = activation, hits mostly activators | hit rate 0.063% among 320,000 | AID 504706; also: potency is read from the fitted curve at half-maximal effect; % of control where 0% means no effect; nearly all actives have a fitted effect of over 45% in size
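p53-null H1299 cells stably carrying temperature-sensitive p53-A138V and a BP100-luciferase reporter were pinned with compounds (4-point, 1:5 series) and held 24 hrs at 37 deg C. Luminescence was read 10 min after detection reagent.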
RORgamma inh = inhibitors of mouse ROR gamma transcriptional activity; P51450; Potency, µM (series often up to 53.6 µM), for the others: at the highest dose activity change, negative = inhibition, actives largely listed as inhibitors; hit rate 5.4% among 310,000; Drosophila S2 Gal4-RORgamma UAS-luciferase reporter, 20 h; also: potency is read from the fitted curve at half-maximal effect; % is scaled to controls: 0 for no effect and ±100 for the full control effect; nearly all actives have a fitted effect of over 60% in size
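Luciferase reporter read in Schneider cells carrying Gal4-RORγ (mouse) and UAS-Photinus luciferase; cells given compound 1 h before 700 uM copper sulfate induction, then incubated 20 h at ambient temperature.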
An asterisk follows results filed as active. Rows were chosen to be rich in hits. Some 5.4% of all compounds tested hit in one or more screens of this group. Unless noted, calls follow the shape of the dose curve; as a rule, active = well fitted curve in the direction sought with a large enough effect; inconclusive = small, poorly fitted or top-dose-only effect, or another doubt; inactive = no such curve, though single readings can be large; an effect the other way counts as inactive or inconclusive.

O=C(Nc1nc2ccccc2n1CCN1CCOCC1)c1cn(-c2ccccc2)nc1-c1ccccc1 was read as Gal4-VP16 FLuc 1.12µM*, CtBP-E1A blk -19.5, Six1-Eya2 blk -18.1, p53 reactivation -12.6% and RORgamma inh 0.631µM*.
`N=C(N)n1cccn1` gave Gal4-VP16 FLuc -7.9% and RORgamma inh -5.4%.
Screening CCOc1ccc(-c2noc(CCC(=O)O)n2)cc1 returned Gal4-VP16 FLuc 1.41µM*, CtBP-E1A blk 0.1, Six1-Eya2 blk 10.7, p53 reactivation -2.2% and RORgamma inh 0.355µM*.
`CSCC[C@H](NC(=O)[C@@H]1CCCN1C(=O)CNC(=O)[C@H](CCCCN)NC(=O)[C@H](Cc1cnc[nH]1)NC(=O)[C@H](CO)NC(=O)[C@H](CC(C)C)NC(=O)[C@H](CCCNC(=N)N)NC(=O)[C@@H]1CCCN1C(=O)[C@H](CCCNC(=N)N)NC(=O)[C@H](CCC(N)=O)NC(=O)[C@H](CCCNC(=N)N)NC(=O)[C@H](CCCNC(=N)N)NC(=O)[C@H](Cc1ccccc1)NC(=O)[C@@H](N)CCCCN)C(=O)N1CCC[C@H]1C(=O)N[C@@H](Cc1ccccc1)C(=O)O` gave Gal4-VP16 FLuc -1.0% and RORgamma inh 8.9%.
For CCNC(=S)NNc1nncc2ccccc12 the results were Gal4-VP16 FLuc 3.16µM*, CtBP-E1A blk 1.3, Six1-Eya2 blk 6.2, p53 reactivation 5.6% and RORgamma inh 0.501µM*.
`CC1=NN(c2ccc(C)cc2)C(=O)/C1=C\C=C\c1ccccc1` gave Gal4-VP16 FLuc inconclusive, CtBP-E1A blk 0.4, Six1-Eya2 blk 6.5, p53 reactivation -37.1% and RORgamma inh inconclusive.
Cc1c(N2C(=O)CSC2=S)c(=O)n(-c2ccccc2)n1C was read as Gal4-VP16 FLuc 0.7%, CtBP-E1A blk 0.7, Six1-Eya2 blk -0.3, p53 reactivation 2.2% and RORgamma inh 12.6µM*.
CN(C)S(=O)(=O)c1cccc(NC(=S)NC(=O)C2CCCCC2)c1 was read as Gal4-VP16 FLuc inconclusive, CtBP-E1A blk -0.3, Six1-Eya2 blk -3.3, p53 reactivation 25.9% and RORgamma inh inconclusive.
For Cc1ccc(-c2ccc(/C=N\NC(=O)C3C(=O)NCC3c3ccccc3)o2)cc1Cl (stereo not drawn) the results were Gal4-VP16 FLuc 20µM*, CtBP-E1A blk -13.1, Six1-Eya2 blk -16.8, p53 reactivation -3.9% and RORgamma inh inconclusive.
`CCOC(=O)C1C(c2ccc(O)c(O)c2)NC(=S)NC1(O)C(F)(F)F` (stereo not drawn) gave Gal4-VP16 FLuc 3.1%, CtBP-E1A blk -8.2, Six1-Eya2 blk 3.7, p53 reactivation -6.8% and RORgamma inh 23.5%.
`COc1ccc(C(=O)NC(=S)Nc2ccccc2N2CCOCC2)cc1[N+](=O)[O-]` gave Gal4-VP16 FLuc 10µM*, CtBP-E1A blk -20.2, Six1-Eya2 blk -18.8, p53 reactivation -2.3% and RORgamma inh 6.31µM*.
NC(=O)/C(=N\OC(=O)c1ccco1)c1nc(-c2ccc(Br)cc2)cs1 was read as Gal4-VP16 FLuc inconclusive, CtBP-E1A blk inconclusive, Six1-Eya2 blk inconclusive, p53 reactivation 17.9% and RORgamma inh 4.47µM*.
For COc1ccc(CCCc2nc3ccccc3[nH]2)cc1 the results were Gal4-VP16 FLuc 15.7%, CtBP-E1A blk -3.7, Six1-Eya2 blk -0.6, p53 reactivation 6.0% and RORgamma inh -2.3%.
CCc1ccccc1NNC(=O)c1cc(C)on1 was read as Gal4-VP16 FLuc -4.0%, Six1-Eya2 blk 2.2, p53 reactivation 1.8% and RORgamma inh -1.2%.
O=C(N[C@@H]1CC[C@H](CCn2cc(-c3ccccn3)nn2)O[C@@H]1CO)c1ccncc1 was read as CtBP-E1A blk -20.1 and Six1-Eya2 blk -75.6*.
`CCCOc1ccc(/C=N/Nc2ccccc2[N+](=O)[O-])c(O)c1` gave Gal4-VP16 FLuc inconclusive, CtBP-E1A blk -28.2, Six1-Eya2 blk -28.1 and RORgamma inh 7.08µM*.
`Cn1ccnc1SCC(=O)c1ccc(O)cc1` gave Gal4-VP16 FLuc 29.5%, CtBP-E1A blk -0.6, Six1-Eya2 blk -9.3, p53 reactivation 5.7% and RORgamma inh 10.7%.
`Cc1cc(-c2nnc3n2N=C(c2ccc(-c4ccccc4)cc2)CS3)n[nH]1` gave Gal4-VP16 FLuc inconclusive, CtBP-E1A blk -68.5*, Six1-Eya2 blk -72.0*, p53 reactivation -37.9% and RORgamma inh 20.6%.
Screening CCCOc1ccc(C(=O)C(c2ccccc2)N2CCOCC2)cc1 (stereo not drawn) returned Gal4-VP16 FLuc -3.9%, CtBP-E1A blk 6.9, Six1-Eya2 blk -0.6, p53 reactivation -5.1% and RORgamma inh 23.2%.
`Cn1c(-c2ccc3c(c2)OCO3)cnc1NCc1ccccc1` gave Gal4-VP16 FLuc -3.2%, CtBP-E1A blk -3.8, Six1-Eya2 blk -4.8, p53 reactivation 5.8% and RORgamma inh -25.6%.
`CCCCC1(Cc2cccc([N+](=O)[O-])c2)C(=O)N(c2ccccc2)N(c2ccccc2)C1=O` gave Gal4-VP16 FLuc inconclusive, CtBP-E1A blk -15.8, Six1-Eya2 blk -19.2, p53 reactivation 1.6% and RORgamma inh 17.8µM*.
`O=C(O)C1C2CC3C(OC(=O)C31)C2Cl` (stereo not drawn) gave Gal4-VP16 FLuc 0.7%, CtBP-E1A blk 2.1, Six1-Eya2 blk 4.0, p53 reactivation 4.9% and RORgamma inh -5.4%.
`O=C(CN1c2cccc3cccc(c23)S1(=O)=O)N1CCN(c2ccccc2)CC1` gave CtBP-E1A blk -19.7, Six1-Eya2 blk 0.7 and p53 reactivation 20.9%.
`CC(C)CNC(=S)NC(=O)c1csc([N+](=O)[O-])c1` gave Gal4-VP16 FLuc inconclusive, CtBP-E1A blk -13.5, Six1-Eya2 blk -1.4, p53 reactivation 10.0% and RORgamma inh inconclusive.
Screening Cc1ccc(Cn2cc(CCC(=O)O)c3ccccc32)cc1 returned Gal4-VP16 FLuc -3.4%, CtBP-E1A blk -65.3*, Six1-Eya2 blk 3.2, p53 reactivation -4.8% and RORgamma inh 35.9%.
COC/C=C/C1=CC2=CC(=O)C(C)(OC(=O)c3cnc4ccccc4n3)C(=O)C2=CO1 (stereo not drawn) was read as Gal4-VP16 FLuc -0.4% and RORgamma inh 0.9%.
CCCCCCn1c(-c2cccs2)n[nH]c1=S was read as Gal4-VP16 FLuc inconclusive, CtBP-E1A blk 0.0, Six1-Eya2 blk 1.7, p53 reactivation -1.8% and RORgamma inh 2µM*.
For COc1cccc(-n2sc3c(c2=S)-c2cc(OC)ccc2NC3(C)C)c1 the results were Gal4-VP16 FLuc -7.7%, CtBP-E1A blk -7.5, Six1-Eya2 blk -26.7, p53 reactivation 1.1% and RORgamma inh inconclusive.
For O=C(O)c1ccc(NC(=S)NC(=O)c2ccc(-c3ccc(Br)cc3)o2)cc1 the results were Gal4-VP16 FLuc -11.5%, CtBP-E1A blk -9.8, Six1-Eya2 blk 6.1, p53 reactivation 8.8% and RORgamma inh -10.9%.
Screening CC(=O)Nc1cccc(/C(C)=N/NC(=O)c2ccc(O)cc2)c1 returned Gal4-VP16 FLuc inconclusive, CtBP-E1A blk -0.6, Six1-Eya2 blk -1.0, p53 reactivation 3.0% and RORgamma inh 11.2µM*.
Screening CCOC(=O)c1nnc(-c2ccc(C)cc2)nc1Sc1ccccc1Cl returned Gal4-VP16 FLuc -16.5%, CtBP-E1A blk 11.5, Six1-Eya2 blk 10.1, p53 reactivation 5.6% and RORgamma inh 27.2%.
Screening Cc1cc(=O)[nH]c(N2CCc3ccccc3C2)n1 returned Gal4-VP16 FLuc -5.9%, CtBP-E1A blk 1.7, Six1-Eya2 blk 1.4, p53 reactivation -9.9% and RORgamma inh 4.1%.

From PubChem BioAssay
